Drawing on PubChem BioAssay AID2546 (National Center for Advancing Translational Sciences (NCATS), 2010), this text covers Potency for 33 compounds.

In all, about 310,000 compounds went through this assay and about 11,000 (3.5%) were called active. A call without a number means that no potency is given here. Another 8% or so got no clear call; they are omitted. This is one part of a sample in which actives are shown more often than they occur. Calls follow the shape of the dose curve; as a rule, active = well fitted inhibition curve with a large enough effect; inconclusive = small, poorly fitted or top-dose-only effect, or effect the other way; inactive = flat fitted curve, though single readings scatter.
Potency is read from the fitted curve at half-maximal effect.

The nature of the experiment: VP16 counterscreen qHTS for inhibitors of ROR gamma transcriptional activity.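 Also: Gal4-VP16 expression switched on by copper sulfate through the metallothionein promoter; nearly all actives have a fitted effect of over 50% in size.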 To be noted: Drosophila S2 Gal4-VP16 UAS-luciferase, luminescence, 20 h; series mostly up to 53.6 µM. Background: The purpose of a counterscreen is to sort out artefacts and off-target activity.
As to `O=C(Nc1cccc(NC(=O)c2ccccc2[N+](=O)[O-])c1)c1ccccc1Cl`, the Potency entry is “inactive”. For `Cc1ccc(/C=C2\CCn3c2nc2cc(C(=O)O)ccc2c3=O)c(C)c1`, the Potency result was “inactive”. For `O=C(/C=C/c1cccc([N+](=O)[O-])c1)N1CCN(Cc2ccccc2)CC1`, the Potency entry is “inactive”.

Turning to `O=C(c1cc(C(F)(F)F)cc(C(F)(F)F)c1)N1CCC2(CCCN(c3ccccn3)C2)CC1`, the Potency was 12.6 µM (active). Consider `COc1cccc(/C=N/Nc2ccc(Cl)nn2)c1`, for which the Potency result was “inactive”. For the compound `COc1ccc(NC(=O)CSc2nncc(=O)n2N)cc1OC`, the Potency result was “inactive”.

For the compound `COC(=O)CN1C(=O)[C@H]2[C@@H](/C=C/c3ccccc3)N3C(=O)CN(CC4CC4)C(=O)[C@@]3(Cc3ccccc3)[C@H]2C1=O`, the Potency result is “inactive”. For the compound `O=C1C2CCCN2C(=O)N1CCCCN1CCN(c2cccc(C(F)(F)F)c2)CC1` (stereo not drawn), the Potency entry was “inactive”. With `COc1cc(/C=C(\C#N)c2nc3c(s2)CC(C)CC3)ccc1O` (stereo not drawn), the Potency is 4.47 µM (active). For `COC(=O)Cc1ccc(OCC(=O)Nc2ccc(OC(F)(F)F)cc2)cc1` the value was “inactive”. Take `Cc1ccccc1-c1n[nH]c(=S)n1/N=C/c1ccc(-c2ccccc2Br)o1`: the Potency result is “inactive”. For `CC(C)=C(NC(=O)c1ccccc1)C(=O)N/N=C(\C)c1ccccc1O` the value was 2.51 µM (active); for `CC(=O)N1c2ccc(S(=O)(=O)N3CCC(C(=O)NC4CCCC(C)C4C)CC3)cc2CC1C` (stereo not drawn), “inactive”; for `OC(COc1ccc(Br)cc1)CN1CCCC1` (stereo not drawn), “inactive”. As for `Cc1ccc(OCC(=O)Nn2cnc3ccccc32)cc1`, the Potency entry is “inactive”. `CCn1nc(NC(=O)c2ccco2)c2cc3ccc(C)cc3nc21`: the Potency entry is “inactive”. For the compound `COC(=O)[C@]1(S(=O)(=O)c2ccccc2)C[C@@H]2ON=C(c3ccc(OC)cc3)[C@@H]2C1`, the Potency result was “inactive”. Then `CC(C)c1nc2cc(C(=O)NC(C)c3cnn(C)c3)ccc2o1` (stereo not drawn), with “inactive”; and `COc1ccc(-c2csc(NC(=O)c3ccc(N4C(=O)CCC4=O)cc3)n2)cc1OC`, with “inactive”; and `CC(=O)Nc1cccc(/C(C)=N/NC(=O)c2c(-c3ccccc3Cl)noc2C)c1`, with 20 µM (active). With `Cc1ccc(OC(=O)c2cc3ccccc3o2)cc1`, the Potency entry was “inactive”. For the compound `COc1ccc([N+](=O)[O-])cc1NCC(=O)c1ccc(C)cc1`, the Potency entry is “inactive”. On to `COc1ccc(Oc2c(Cl)cnn(-c3ccccc3)c2=O)cc1`, for which the Potency result was “inactive”. On to `O=C(c1ccc(Oc2ccc(Cl)cc2)c([N+](=O)[O-])c1)N1CCCC1`, for which the Potency result was “inactive”. For `COc1ccc(C(C(=O)NC2CCCC2)N(CCCO)C(=O)Cn2nnc(-c3ccc(C)o3)n2)cc1` (stereo not drawn) the value was “inactive”. For the compound `C=CCN1CCN(C(=O)CCCc2ccccc2)CC1`, the Potency was 7.94 µM (active). Take `CS(=O)(=O)N1CCN(CC(=O)NC2CCCC2)CC1`: the Potency result was “inactive”. Consider `O=C(Cc1cccs1)Nc1cccc(-c2nc3ccccc3[nH]2)c1`, for which the Potency result is “inactive”.

In the case of `COc1ccccc1-c1nnc(NC(=O)c2ccc3ncsc3c2)o1`, the Potency was 0.501 µM (active).

With `Cc1cc(-c2n[nH]c(=S)n2/N=C/c2ccco2)n[nH]1`, the Potency result was “inactive”.

For `O=C(CCCN1C(=O)/C(=C/c2ccco2)SC1=S)Nc1ccccc1`, the Potency was 12.6 µM (active). `COc1ccc(CCNC(=O)CS(=O)(=O)Cc2nc(-c3ccc(C)cc3)oc2C)cc1OC`: the Potency result is “inactive”. For the compound `COCCCNC(=O)Cc1ccc(-n2c(C)nc3cccnc32)cc1`, the Potency entry was “inactive”.
